For 16 compounds, growth results are on record in PubChem BioAssay (NCI).

Test in all cases: NCI-60 one-dose screen, 48 h (100 = growth as untreated, 0 = no growth, -100 = all killed)
Details in all cases: 10 µM unless noted

Experiment [1] relates to MOLT-4 leukemia.
Experiment [2] has as its system SR leukemia.
Experiment [3] concerns RPMI-8226 leukemia.
Experiment [4] has as its system OVCAR-8 ovarian.
Experiment [5] relates to OVCAR-5 ovarian.
Experiment [6] relates to OVCAR-4 ovarian.
The test system of experiment [7] is SK-OV-3 ovarian.
The test system of experiment [8] is IGROV1 ovarian.
Experiment [9] relates to HS 578T breast.
In experiment [10] the test system is NCI/ADR-RES ovarian.
For experiment [11], the system named is T-47D breast.
Experiment [12] concerns BT-549 breast.
Experiment [13] concerns MDA-MB-435 melanoma.
Experiment [14] concerns SW-620 colon.
The subject of experiment [15] is MCF7 breast.
In experiment [16] the test system is HCT-116 colon.
The test system of experiment [17] is HCC-2998 colon.
The subject of experiment [18] is KM12 colon.
The test system of experiment [19] is OVCAR-3 ovarian.

Values joined by “and” are separate entries in the source; they are usually repeats but may differ in a detail not shown here. Identical values can stand only once. About 83,000 compounds went through this panel and 20% of them were active in at least one assay; those are over-represented in the sample as a whole.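 Activity criterion: percent growth below 10, measured after cells in 96-well plates were exposed to a single compound concentration for 48 hours.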 Unmarked numbers belong to inactive results. Active and inactive are the calls of the source.

In the case of `C#Cc1cccc(Nc2nc(Cl)nc3cc(NC(=O)CF)ccc23)c1`, the growth in [1] is 80%; in experiment [2], 22.1%; in experiment [3] it was 103%; in [4] it was 88.2%; in experiment [5], 78.7%; in [6], 108%. In addition, the growth in [7] was 81.5%; in experiment [8] it was 75.4%; in experiment [9], 84.3%; in experiment [10] it was 53.9%; in experiment [11] it was 79.5%; in experiment [12] it was 72.2%. The growth in experiment [13] was -19.1% (active); in experiment [14] it was 35.4%; in experiment [15], 48.2%; in [16] it was 42.4%; in [17] it was 78.2%; in experiment [18], 40.1%.
As to `Oc1ccccc1C=NCCN=Cc1ccccc1O`, the growth is 106% in [1]; 98.5% in experiment [2]; 95.1% in experiment [3]; 110% in experiment [4]; 104% in [5]; 109% in experiment [6]. For the same compound, the growth in experiment [7] is 102%; in experiment [8], 118%; in [9] it was 106%; in [10], 103%; in [11] it was 103%; in [12], 106%. The growth in experiment [13] was 108%; in [14], 100%; in experiment [15], 97.7%; in experiment [16], 94.2%; in experiment [17] it was 105%; in experiment [18] it was 104%.
In the case of `C[N+]1(C)CCCC1c1cccnc1` (configuration not stated), the growth was 102% in experiment [1]; 97.8% in experiment [2]; 99.4% in experiment [3]; 104% in experiment [4]; 109% in [5]; 107% in experiment [6]. Also, the growth in experiment [7] is 108%; in [8] it was 115%; in experiment [9] it was 89.2%; in experiment [10], 111%; in experiment [11] it was 96.5%; in experiment [12], 85.3%. For the same compound, the growth was 108% in [13]; 100% in experiment [14]; 90.9% in experiment [15]; 92.5% in experiment [16]; 91.2% in experiment [17]; 103% in experiment [18].
In the case of `Oc1cc(Cl)ccc1Oc1ccc(Cl)cc1Cl`, the growth is 5.71% (active) in experiment [1]; 3.21% (active) in experiment [2]; 9.47% (active) in experiment [3]; 10.7% in experiment [4]; 86.2% in [5]; 29.9% in experiment [6]. Moreover, the growth in [7] is 89.2%; in experiment [8], 52.4%; in experiment [10] it was 7.74% (active); in experiment [11], 17.9%; in experiment [12], 8.8% (active); in experiment [13], 15.1%. Also, the growth was 21% in experiment [14]; 19.3% in [15]; 6.58% (active) in experiment [16]; 105% in experiment [17]; 21.9% in experiment [18].
Consider `CC[C@H](C)[C@H](NC(=O)[C@H]1CCCCN1C)C(=O)N(C)[C@H](CCc1nc(C(=O)N[C@@H](Cc2ccccc2)C[C@H](C)C(=O)O)cs1)C(C)C`, for which the growth in [1] was 20.4%; in experiment [2] it was 18.6%; in [3], 25.2%; in [4] it was 15.8%; in experiment [5], 46.8%; in experiment [6], 43.8%. In addition, the growth was 12.3% in experiment [7]; 41.5% in [8]; 27.7% in experiment [9]; 73.3% in [10]; 52.6% in experiment [11]; -3.33% (active) in experiment [12]. Moreover, the growth in experiment [13] is -38.1% (active); in experiment [14] it was 27.6%; in experiment [15], 14.2%; in [16], 2.59% (active); in [17] it was 21.5%; in experiment [18] it was 9.24% (active).
With `CC(=O)C(N)Cc1ccccc1` (configuration not stated), the growth in [1] was 101%; in experiment [2], 93.7%; in [3], 79.6%; in experiment [4] it was 91.8%; in experiment [5], 105%; in experiment [6] it was 99.1%. The growth in [7] is 83.1%; in experiment [8], 107%; in experiment [19] it was 114%; in [10] it was 99.4%; in experiment [11], 78.3%; in experiment [12], 96%. Besides, the growth in [13] was 102%; in experiment [15], 93.6%; in experiment [16] it was 86.3%; in [17] it was 96.3%; in [18], 106%.
`CC(Oc1ccc(-c2ccccc2)cc1)C(=O)O` (configuration not stated): the growth in experiment [1] was 104%; in experiment [2], 106%; in experiment [3] it was 101%; in experiment [4], 103%; in experiment [5], 108%; in experiment [6], 101%. Also, the growth in experiment [7] was 105%; in experiment [8], 103%; in [9], 110%; in [10], 104%; in [11], 98.4%; in experiment [12], 106%. Moreover, the growth in experiment [13] is 102%; in experiment [14], 102%; in experiment [15] it was 103%; in experiment [16] it was 98.5%; in [18], 107%.
Turning to `CN1CCC2(CC1)C(C#N)C(=O)NC(=O)C2C#N` (configuration not stated), the growth was 100% in experiment [1]; 86.5% in experiment [2]; 109% in experiment [3]; 99% in [4]; 104% in experiment [5]; 97.3% in experiment [6]. The growth in [7] was 110%; in experiment [8] it was 123%; in experiment [19], 117%; in [10], 113%; in [11], 107%; in [12] it was 103%. Moreover, the growth is 97.6% in experiment [13]; 108% in [14]; 88.6% in experiment [15]; 93.3% in experiment [16]; 112% in experiment [17]; 126% in experiment [18].
For the compound `C[N+]12CCC34C5=CC(=O)C(=O)C=C5[N+]5(C)C(=O)CC6OCC=C(C1)C(CC32)C6C45` (configuration not stated), the growth in [1] was 102%; in experiment [2], 92%; in experiment [3], 102%; in experiment [4] it was 99.5%; in [5] it was 106%; in experiment [6] it was 101%. Also, the growth was 99.9% in [7]; 96.9% in experiment [8]; 103% in [19]; 114% in experiment [10]; 107% in [11]; 127% in [12]. For the same compound, the growth was 103% in [13]; 111% in [14]; 95.7% in experiment [15]; 114% in [16]; 106% in [17]; 104% in [18].
`O=C1NC(=O)C(=Cc2ccccc2)C(=O)N1`: the growth is 81.5% and 109% in experiment [1]; 89.7% and 107% in experiment [2]; 112% and 110% in experiment [3]; 104% in experiment [4]; 108% in experiment [5]; 109% and 112% in experiment [6]. Besides, the growth in [7] is 106% and 107%; in experiment [8], 92.5% and 104%; in experiment [10] it was 100% and 103%; in experiment [11] it was 94.8% and 105%; in experiment [12], 106% and 116%; in experiment [13], 113% and 104%. For the same compound, the growth in [14] is 103% and 105%; in experiment [15], 145% and 102%; in experiment [16] it was 94% and 102%; in experiment [17], 99.6% and 117%; in experiment [18], 114% and 108%.
Regarding `COc1ccc(N(CC(=O)NCCC[Te]c2ccccc2)C(=O)c2ccccc2)cc1`, the growth in experiment [1] is 17.9%; in experiment [2], 10.3%; in [3], 22.5%; in [4], 14.2%; in experiment [5], 33.4%; in experiment [6] it was 99%. The growth was 1.16% (active) in [7]; 15.4% in experiment [8]; 32.4% in experiment [9]; 11.5% in experiment [10]; 135% in experiment [11]; -36.2% (active) in [12]. Moreover, the growth in experiment [13] was 101%; in experiment [14], 82%; in [15], 13.2%; in experiment [16], 9.88% (active); in experiment [17], 57.6%; in [18], 26.3%.
Take `CCCC(C)SP(=S)(SC(C)CCC)SC(C)CCC` (configuration not stated): the growth was 110% in experiment [1]; 110% in [2]; 105% in [3]; 107% in experiment [4]; 112% in experiment [5]; 110% in experiment [6]. In addition, the growth is 108% in [7]; 109% in experiment [8]; 99.9% in [10]; 100% in [11]; 99.8% in experiment [12]; 97.3% in experiment [13]. Moreover, the growth in experiment [14] was 91.7%; in experiment [15], 95.1%; in [16], 101%; in experiment [17], 91.5%; in [18] it was 97.3%.
Regarding `C/C(=N/OC(=O)N(C)C)c1ccc(Cl)c(Cl)c1`, the growth in [1] was 86.3%; in experiment [2], 74.5%; in [3] it was 89%; in experiment [4], 104%; in experiment [5] it was 100%; in experiment [6] it was 119%. The growth is 116% in experiment [7]; 105% in [8]; 116% in experiment [9]; 106% in experiment [10]; 95.6% in experiment [11]; 125% in [12]. The growth in experiment [13] is 106%; in experiment [14], 115%; in experiment [15], 97.3%; in experiment [16], 107%; in experiment [17], 109%; in [18] it was 109%.
Regarding `Cc1ccc(S(=O)(=O)n2cc([C@@]3(O)C[C@H](CSC#N)OC3=O)c3ccccc32)cc1`, the growth was 7.16% (active) in experiment [1]; 49% in experiment [2]; 16.3% in experiment [3]; 83.2% in [4]; 83.9% in [5]; 75.7% in experiment [6]. Moreover, the growth in [7] is 99.6%; in experiment [8], 71.6%; in experiment [9], 44.4%; in [10] it was 82.2%; in experiment [11] it was 62.8%; in experiment [12] it was 70.9%. For the same compound, the growth is 63.3% in experiment [13]; 36.1% in experiment [14]; 23.6% in experiment [15]; 45.6% in [16]; 25.1% in experiment [17]; 68.7% in [18].
Turning to `Cc1cc(Br)c([N+](=O)[O-])cc1[N+](=O)[O-]`, the growth in experiment [1] is 71.1%; in experiment [2], 40.4%; in experiment [3] it was 120%; in experiment [4] it was 94.9%; in [5], 107%; in experiment [6] it was 113%. Also, the growth in experiment [7] was 104%; in [8], 110%; in [9] it was 105%; in experiment [10], 94.4%; in experiment [11] it was 85.7%; in experiment [12], 106%. Moreover, the growth was 96.3% in experiment [13]; 23% in [14]; 91% in experiment [15]; 20.5% in experiment [16]; 111% in experiment [17]; 91.8% in experiment [18].
With `CN1C2CCC1[C@@H](COC(=O)c1ccccc1)[C@@H](O)C2` (some centres not stated), the growth in experiment [1] is 97.8%; in [2] it was 105%; in experiment [3] it was 77.7%; in [4], 103%; in experiment [5], 106%; in [6] it was 103%. The growth was 107% in experiment [7]; 119% in experiment [9]; 110% in [10]; 124% in experiment [11]; 143% in experiment [12]; 121% in experiment [13]. In addition, the growth in experiment [14] is 111%; in [15], 97.3%; in [16], 101%; in [17], 105%; in experiment [18] it was 103%.
